# Screening data deposited in PubChem BioAssay by National Center for Advancing Translational Sciences (NCATS).
# Rows were chosen to be rich in hits. Some 7.6% of all compounds tested hit in one or more screens of this group.
# Giardia killer = kills Giardia lamblia. activity change, % at 7.66 µM, hits read low. AID 540267. Giardia lamblia trophozoite viability. actives 0.15% (n = 340,000); in the data active = activity change below about -80%; inconclusive = between about -30% and that limit;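 also: parasites exposed to compound for two days anaerobically before the ATP read; % is scaled to controls: 0 for no effect and ±100 for the full control effect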
#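 Giardia lamblia trophozoites (100 cells/well) were incubated with compounds for 48 h at 37 deg C under anaerobic conditions. Viability was read as ATP content by one-step luminescence after 15-30 min at room temperature.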
# p53 reactivator = re-activators of mutant p53; H1299 p53-A138V BP100-luciferase reporter, luminescence, 24 h; Potency, µM (highest dose often 92.2 µM), for the others: top-dose activity change, positive = activation, most hits filed as activators; actives 0.063% (n = 320,000); AID 504706; also: potency is read from the fitted curve at half-maximal effect; % of control where 0% means no effect; nearly all actives have a fitted effect of over 45% in size
#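 H1299 (p53-null), stable ts p53-A138V + BP100-Luc; 1000 cells/well, Opti-MEM/10% FBS; cpd 4 pt, 1:5; 24 h, 37 deg C, 5% CO2; detection reagent 10 min RT; luminescence.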
# RORg inh = ROR gamma (mouse) transcription inhibition. Potency, µM (top dose mostly 53.6 µM), inactives show at the highest dose activity change, negative = inhibition, actives largely listed as inhibitors. Drosophila S2 Gal4-RORgamma UAS-luciferase reporter, 20 h. actives 5.4% (n = 310,000). P51450. AID 2551; also: potency is read from the fitted curve at half-maximal effect; % is scaled to controls: 0 for no effect and ±100 for the full control effect; nearly all actives have a fitted effect of over 60% in size
# Target sequence (P51450 whole entry, looked up, the tested form may be a part): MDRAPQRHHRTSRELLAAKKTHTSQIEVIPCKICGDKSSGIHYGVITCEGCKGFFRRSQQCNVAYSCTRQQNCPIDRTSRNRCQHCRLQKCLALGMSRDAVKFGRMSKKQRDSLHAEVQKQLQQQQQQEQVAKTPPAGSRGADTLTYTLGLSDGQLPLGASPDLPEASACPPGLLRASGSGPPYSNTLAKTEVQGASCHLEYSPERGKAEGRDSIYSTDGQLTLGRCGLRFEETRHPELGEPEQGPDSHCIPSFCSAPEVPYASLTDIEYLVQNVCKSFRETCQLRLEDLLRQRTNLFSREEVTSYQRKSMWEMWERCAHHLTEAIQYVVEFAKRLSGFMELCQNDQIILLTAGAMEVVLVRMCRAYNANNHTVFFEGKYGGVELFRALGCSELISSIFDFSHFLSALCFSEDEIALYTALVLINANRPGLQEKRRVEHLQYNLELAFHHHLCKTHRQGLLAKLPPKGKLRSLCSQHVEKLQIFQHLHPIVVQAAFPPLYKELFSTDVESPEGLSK
#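 Drosophila S2 cells stably expressing Gal4-DBD/mouse RORγ fusion under metallothionein promoter plus UAS-luciferase; compound 1 h, then 700 uM CuSO4 induction for 20 h at ambient temperature; inhibition read as reduced luminescence.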
# Gal4-VP16 FLuc = Gal4-VP16 reporter inhibition counter-screen; actives 3.5% (n = 310,000); Potency, µM (highest dose often 53.6 µM), for the others: at the top dose activity, negative = inhibition, hits mostly inhibitors; Drosophila S2 Gal4-VP16 UAS-luciferase, luminescence, 20 h;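 also: Gal4-VP16 expression switched on by copper sulfate through the metallothionein promoter; potency is read from the fitted curve at half-maximal effect; % is scaled to controls: 0 for no effect and ±100 for the full control effect; nearly all actives have a fitted effect of over 50% in size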
# BRCA1 expr act = BRCA1 expression activation. MCF7-BRCA1-FFLuc reporter, luminescence, 48 h; response scale: scaled: vehicle 0%, 10 µM genistein 100%. Potency, µM (titrated, usually from 46.1 µM), without a hit: at the highest dose activation, hits mostly activators. actives 1.1% (n = 380,000). AID 624202; also: potency is read from the fitted curve at half-maximal effect; nearly all actives have a fitted effect of over 80% in size
#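 Quantitative HTS in MCF7 cells stably reporting BRCA1 expression via firefly luciferase. Compound treatment lasts 48 h at 37 °C in phenol-red free MEM. Activation is expressed relative to genistein at 10 microM and DMSO.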
# ELG1 DNA repair = inhibitors of ELG1-dependent DNA repair in HEK293T cells; actives 2.3% (n = 330,000); Potency, µM (highest dose often 46.1 µM), for the others: at the highest dose activity change, negative = inhibition, most hits filed as inhibitors; HEK293T ELG1-luciferase reporter, luminescence, 16 h; DNA damage induced by 5-fluorouridine; also: potency is read from the fitted curve at half-maximal effect; % is scaled to controls: 0 for no effect and ±100 for the full control effect; nearly all actives have a fitted effect of over 55% in size
#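 Step one: seed 2,000 cells per well. Step two: pin-transfer compound or DMSO alongside 5-fluorouridine. Step three: incubate 16 hr, 37 °C, 5% CO2. Step four: add ONE-Glo, wait 30 min, read luminescence.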
# * = called active by the depositor; ? = inconclusive; nt = no result given; [ ] = dose if it differs, or a comment. Unless noted, calls follow the shape of the dose curve; as a rule, active = well fitted curve in the direction sought with a large enough effect; inconclusive = small, poorly fitted or top-dose-only effect, or another doubt; inactive = no such curve, though single readings can be large; an effect the other way counts as inactive or inconclusive.
SMILES,Giardia killer,p53 reactivator,RORg inh,Gal4-VP16 FLuc,BRCA1 expr act,ELG1 DNA repair
CCC(=O)c1ccc(OCc2ccc(C(=O)OC)o2)c(OC)c1,3,7%,12%,3%,96%,8%
Cc1nn(-c2ccccc2)c(N)c1C(c1ccc(C(C)C)cc1)c1c(C)nn(-c2ccccc2)c1N,4,2%,22%[10 µM],-5%,-20%,8.2µM*
COc1ccccc1N1CCN(C(=O)C2CCCN(S(=O)(=O)c3ccc4c(c3)CCCN4C(C)=O)C2)CC1 (stereo not given),6,-4%,23%,7.9µM*,-7%,?
CNC(=S)NNC(=O)c1sccc1OCc1ccc(Cl)cc1Cl,-27,0%,?,?,-15%,?
Cc1ccc(-c2c(C(=O)N/N=C/c3ccco3)nnn2-c2nonc2N)cc1,22,-15%,6.3µM*,?,-5%,-1%
O=C(O)CCCCCN1C(=O)/C(=C\c2ccncc2)SC1=S,11,?,13µM*,10µM*,-84%,?
CC1(C)CC(=O)c2cnc(N3CCc4ccccc4C3)nc2C1,-10,32%,27%,-1%,7.1µM*,?
O=C(Cn1ncc(Cl)c(Cl)c1=O)NC1CCCCC1,7,-35%,nt,nt,-83%,?
CN1c2ccc(Cl)cc2C(=O)NC1c1ccc([N+](=O)[O-])s1 (stereo not given),?,8%,-5%,?,-4%,21µM*
Cc1c(Cl)cccc1NC(=O)COC(=O)c1c2c(nc3ccccc13)CCN(Cc1ccccc1)C2,-2,6%,0%,-7%,-90%,13µM*
O=C1c2ccccc2S(=O)(=O)N1Cc1nc2ccccc2s1,-6,-24%,3.2µM*,4µM*,-84%,?
COc1ccc(CNC(=O)c2ccncc2)cc1,-2,11%,13%,-2%,0%,-7%
CCOC(=O)N1CCN(C(=O)CN2C(=O)NC(C)(c3ccc4ccccc4c3)C2=O)CC1 (stereo not given),4,-5%,nt,nt,0%,-6%
Cc1ccccc1NC(=O)CSc1nc2ccc(NC(=O)c3ccco3)cc2s1,nt,nt,nt,nt,0%,nt
COc1ccccc1C(=O)Nc1cc(Cl)ccc1-n1cncn1,0,-8%,11µM*,-15%,-64%,?
O=C(O)c1ccccc1-c1ccccc1C(=O)NCc1ccccc1F,30,13%,23%[1.91 µM],-5%,-2%,-10%
CCN(Cc1cc(=O)n2cc(Cl)c(C)c(Cl)c2n1)Cc1nc2ccccc2c(=O)[nH]1,10,-5%,13µM*,?,-38%,?
CCc1ccc(OC(=O)/C=C/c2ccco2)cc1,-26,0%,10%,1%,30%,?
Cc1ccc(CNC(=O)C2CCCCC2C(=O)O)cc1 (stereo not given),-5,6%,2%,18%,7%,-5%
Cc1ccc(C(=O)Nc2ccccc2C(=O)NCC2CCCO2)cc1 (stereo not given),-6,-3%,3%,-4%,13%,?
O=C(N/N=C/C=C/c1ccccc1[N+](=O)[O-])c1ccncc1,-4,14%,11µM*,20µM*,-28%,-12%
S=C(NCc1ccccc1)NCc1ccc(CNC(=S)NCc2ccccc2)cc1,33,7%,2%,3%,-19%,-4%
COc1ccc(-n2nc(C)cc2Nc2ccccc2C(=O)O)cc1,7,-4%,1%,0%,13%,-3%
CCOC(=O)c1c(NC(=O)c2ccco2)sc2c1CCCCC2,-1,-3%,12%,4%,5%,-1%
C=C1CCC(OC(C)=O)/C(C)=C/CC2[C@H]1CC2(C)C (stereo not given in full),nt,nt,-9%,1%,nt,nt
CCOC(=O)c1ccc2c(c1)[nH]c(=S)n2CC,4,-1%,8.9µM*,?,54%,?
